The values below come from ChEMBL document CHEMBL4513216, “Probing the Open Global Health Chemical Diversity Library for Multistage-Active Starting Points for Next-Generation Antimalarials” (ACS Infect Dis, 2020).

The campaign covered roughly 69,000 compounds. About 8,600 (12%) showed an effect of 50% or more. What follows is part of a selection rich in strong results, with near analogues and random picks from the rest.

In this experiment the test system is Plasmodium berghei. Nature of the experiment: Screen against P. berghei liver stage (PbLuc), transformed with Luciferase, at 10uM. The experiment is classed as functional, HepG2. The settings on record: tested at 10 uM.
For `O=C1NC2(CCNCC2)CC1c1ccncc1` (stereo unspecified), the INHIBITION stood at 33.4%.

As for `COCC(=O)N1CCC2(CCCN(Cc3cnn(C)c3)C2)C1` (stereo unspecified), the INHIBITION is given as 47.4%.

In the case of `Cc1noc([C@@H]2C[C@H]3OCC[C@H]3N(S(=O)(=O)N(C)C)C2)n1`, the INHIBITION was -13%.

Turning to `CCNc1ncc(C(=O)N(C)C(C)c2ccc3c(c2)OCCO3)cn1` (stereo unspecified), the INHIBITION is reported as 15.8%.

Consider `CS(=O)(=O)NC[C@H]1Cn2c(-c3ccccc3)cnc2CO1`, for which the INHIBITION is recorded as 25.3%.

Turning to `FC(F)(F)c1nc(NC2CCCCC2)c2ccccc2n1`, the INHIBITION was 88.4%.

Consider `CCN(C(=O)Cn1cc(Cl)cn1)c1ccccc1`, for which the INHIBITION is 4.81%.

Take `CC(=O)Nc1nc(C(=O)NC(C)c2ccc(F)c(F)c2)cs1` (stereo unspecified): the INHIBITION is -31.8%.

Turning to `CN(C)CC(=O)N1Cc2nc(C(=O)N3CCCN(C)CC3)oc2C1`, the INHIBITION is listed as -2.26%.

As for `Cc1cc2[nH]c(O)nc2cc1NCc1ccc(F)cc1`, the INHIBITION was -5.64%.

With `CSCC(=O)N1CCCN(Cc2cscn2)CC1`, the INHIBITION is given as 7.77%.

On to `N#Cc1cccnc1NCCNC(=O)N1CCCC(N2CCCC2)C1` (stereo unspecified), for which the INHIBITION was determined as 24.6%.

Regarding `Cc1ccc2c(c1)C1(CCN(C(N)=O)CC1)CN2CC1CC1`, the INHIBITION was found to be 44.8%.

`Cn1ccc(NC(=O)CN2C[C@@H]3CC[C@H]2CN(S(C)(=O)=O)C3)n1`: the INHIBITION stood at 53.3%.

Regarding `Cc1ccc(-c2noc(CN3CCc4cncnc4C3)n2)cc1`, the INHIBITION was determined as 38.6%.

For the molecule `COc1cc(C)nc(N2CCN(C(=O)CCc3ccncc3)CC2)n1`, the INHIBITION amounted to 7.18%.

With `Cc1cc(=O)[nH]c(-n2nc(C3CC3)cc2N)n1`, the INHIBITION is reported as 68.9%.

`Cc1ccccc1CN(C)C(=O)CN1CCCCC1Cn1cncn1` (stereo unspecified): the INHIBITION is 81.2%.

`Cc1noc([C@H]2C[C@H]3OCC[C@H]3N(Cc3ccc4c(c3)OCO4)C2)n1`: the INHIBITION was 17.6%.

Consider `COc1ccc(NC(C)C(=O)NCCc2cccs2)cc1F` (stereo unspecified), for which the INHIBITION is recorded as 38.5%.

For `Cn1cnc2c1CCN(Cc1csc(C3CCCC3)n1)C2`, the INHIBITION is -19.9%.

Regarding `CC(=O)N1CCc2nc(C3CCN(c4ncccn4)C3)ncc2C1` (stereo unspecified), the INHIBITION stood at -0.902%.

For the molecule `CN1CCC2(Cc3ccccc3CN(C(=O)c3ccc(Cl)cc3)C2)C1` (stereo unspecified), the INHIBITION came to -17.2%.

On to `c1ccc(CO[C@H]2CO[C@@]3(CCCN(Cc4cccnc4)C3)C2)nc1`, for which the INHIBITION is on record as -17.1%.

Regarding `Cc1nnc(N2CC[C@H]3C[C@H](C(=O)N(C)C)O[C@@H]3C2)s1`, the INHIBITION turned out to be 88.2%.

On to `CCOc1ncccc1C(=O)N1CCCC1c1c(C)nn(C)c1Cl` (stereo unspecified), for which the INHIBITION is given as -19.9%.

For `COCC(C)NC(=O)c1sccc1-n1cnnn1` (stereo unspecified), the INHIBITION came to 36.5%.

Turning to `O=C(CN1CCCC1COc1ccccc1)NCc1ccccn1` (stereo unspecified), the INHIBITION is given as 38.2%.

Turning to `CCc1nc(C2CCCN2C(=O)CCc2nc(C(C)(C)C)no2)no1` (stereo unspecified), the INHIBITION was 40.2%.

Regarding `CC(NC(=O)CN(C)C(C)C)c1ccc(Oc2cccnc2)c(F)c1` (stereo unspecified), the INHIBITION is listed as 23.5%.

Regarding `O=C(NS(=O)(=O)c1ccc(Cl)cc1F)c1cccc2c1OCCO2`, the INHIBITION is on record as 50%.

On to `CC(C)NC(=O)N1CCN(S(C)(=O)=O)CC2(CNC(=O)C2)C1` (stereo unspecified), for which the INHIBITION is -3.52%.

As for `CCOC(=O)N[C@H]1C[C@@H](C(=O)NCCc2cccc(Cl)c2)N(C)C1`, the INHIBITION was 55%.

Consider `CCSc1cc(C(=O)NC2CCN(C(=O)c3ccccc3)CC2)ccn1`, for which the INHIBITION stood at 33.4%.

As to `COc1nn(C)c2c1CCCN(C(=O)c1cnccn1)C2`, the INHIBITION is reported as 18.6%.

As to `CC(C)N(C)CCNC(=O)N1CCN(Cc2ccon2)CC1`, the INHIBITION came to -0.514%.

With `Cc1nn(C)cc1S(=O)(=O)N(C)[C@@H]1CCC[C@@H](n2ccnc2)[C@@H]1O`, the INHIBITION was determined as 23%.

For `CN(Cc1cnc(N)nc1)C(=O)c1coc(COc2cccc(F)c2)n1`, the INHIBITION is 0.546%.

For the molecule `Cc1nn(C)c(N(C)C)c1CNCc1nnc2n1CCCCC2`, the INHIBITION is given as -7.94%.

As for `COc1cccc(SCC(=O)N2CCC(N3CCCC3=O)CC2)c1`, the INHIBITION is recorded as 43.9%.

Take `COc1ccccc1CNCCc1cccc(C(N)=O)c1`: the INHIBITION turned out to be 2.22%.

On to `Cc1cc(C[S+]([O-])Cc2ccccc2C)no1` (stereo unspecified), for which the INHIBITION is listed as -23.3%.

As to `O=C(NC[C@H]1OC[C@@H](NC2COC2)[C@@H]1O)Nc1ccccc1`, the INHIBITION is on record as 12.4%.

`CC(=O)c1c(C)nn(S(=O)(=O)c2ccc(F)cc2)c1C`: the INHIBITION was 53.8%.

As for `Cc1nn(C)c(C)c1C1CCCN1C(=O)c1nccnc1N` (stereo unspecified), the INHIBITION amounted to 12.7%.

For the molecule `Cc1cnc(N2C[C@@H]3[C@@H](C2)OCC(=O)N3CCN(C)C)nc1`, the INHIBITION was determined as 73.3%.

With `O=C(c1cccnc1)N(Cc1ccncc1)C1CC1`, the INHIBITION is listed as 14.8%.

On to `CC(C)c1nc(C(=O)N2CCOCC2CC(=O)c2ccco2)cs1` (stereo unspecified), for which the INHIBITION was 37.4%.

Consider `CCC(C)N(Cc1cccnc1)Cc1ccc2c(c1)OCCO2` (stereo unspecified), for which the INHIBITION amounted to 52.5%.

Turning to `O=C(NCc1cnc2n1CCN(Cc1nccs1)CC2)C1CCC1`, the INHIBITION is 30.3%.

Consider `CCCn1nccc1NC(=O)CN1CCCC1Cn1nc(C)nc1C` (stereo unspecified), for which the INHIBITION was -101%.

As for `COc1ccc(OC)c(C2CCN(Cc3nc(C)n4ccccc34)C2)c1` (stereo unspecified), the INHIBITION is 45.8%.

Regarding `COc1cc(OC)cc(-c2cc(N)on2)c1`, the INHIBITION stood at 12.8%.

As to `Cn1ccnc1C(=O)NCc1cc(=O)n2c(n1)CN(CC1CC1)CCC2`, the INHIBITION is 4.02%.

Regarding `COc1cccc(NC(=O)Cn2c(=O)nc(N)c3cc(C)sc32)c1`, the INHIBITION was -12.5%.

With `Cc1ccc(C(C)NC(=O)N2CCCN(CC(F)F)CC2)s1` (stereo unspecified), the INHIBITION was determined as 60.9%.
